An excerpt weighted towards active compounds, which were near 7% of everything screened.
PLK1 PBD block: qHTS for Inhibitors of PLK1-PDB (polo-like kinase 1 - polo-box domain): Primary Screen | Plk1 PBD binding of FITC phosphopeptide, fluorescence polarization | Potency, µM, for inactives: max response, negative = inhibition, actives largely listed as inhibitors | hit rate 2.8% among 360,000; note: potency is the fitted concentration of half-maximal effect; series mostly up to about 57 µM; % is set by controls: 0 for no effect and ±100 for the full control effect; nearly all actives have a fitted effect of over 65% in size
HP1b binding inh: HTS for Inhibitors of HP1-beta Chromodomain Interactions with Methylated Histone Tails. hit rate 0.56% among 390,000. Chromobox protein homolog 1 (Homo sapiens), P83916. Potency, µM (highest dose often 114 µM), for inactives: top-dose activity change, negative = inhibition, actives largely listed as inhibitors. AlphaScreen HP1-beta / biotin-H3K9me3 peptide binding. AID 540317, 2011; note: potency is the fitted concentration of half-maximal effect; nearly all actives have a fitted effect of over 70% in size
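HP1-beta protein (50 nM final) preincubated 30 min at room temperature with biotinylated H3(1-18)K9me3 peptide (50 nM) in PBS pH 7.4, 0.01% Tween-20, then compound added for 30 min. AlphaScreen streptavidin donor/nickel chelate acceptor beads (10 ug/mL final), 30 min dark, luminescence read.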
PI5P4Ka inh: qHTS for Inhibitors of phosphatidylinositol 5-phosphate 4-kinase (PI5P4K) | Phosphatidylinositol 5-phosphate 4-kinase type-2 alpha (Homo sapiens), P48426 | hit rate 1.2% among 330,000 | PI5P4Kalpha enzyme, ADP-Glo luminescence, 60 min; active compounds read low | max response, %; active = max response of -50% or lower; inconclusive = between -30% and -50%; inactive = -30% or higher; note: value at the top dose of about 77 µM; % is set by controls: 0 for no effect and ±100 for the full control effect
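Human PI5P4Kalpha with substrate in 0.038 M HEPES pH 7.4, 0.28 mM EGTA, 0.1% CHAPS, 5% DMSO; reaction started with 5 microM ATP (final), 60 min at room temperature. ADP formed read by ADP-Glo luminescence.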
JMJD2A Tudor: qHTS Assay for Inhibitors of JMJD2A-Tudor Domain. Potency, µM (series often up to 114 µM), inactives show top-dose activity change, negative = inhibition, usual class: inhibitors. Lysine-specific demethylase 4A (Homo sapiens), O75164. hit rate 4.4% among 390,000. AlphaScreen JMJD2A-Tudor / H3K4me3 peptide binding; note: potency is the fitted concentration of half-maximal effect; % is set by controls: 0 for no effect and ±100 for the full control effect; nearly all actives have a fitted effect of over 50% in size
Target sequence (O75164 whole entry, looked up, the tested form may be a part): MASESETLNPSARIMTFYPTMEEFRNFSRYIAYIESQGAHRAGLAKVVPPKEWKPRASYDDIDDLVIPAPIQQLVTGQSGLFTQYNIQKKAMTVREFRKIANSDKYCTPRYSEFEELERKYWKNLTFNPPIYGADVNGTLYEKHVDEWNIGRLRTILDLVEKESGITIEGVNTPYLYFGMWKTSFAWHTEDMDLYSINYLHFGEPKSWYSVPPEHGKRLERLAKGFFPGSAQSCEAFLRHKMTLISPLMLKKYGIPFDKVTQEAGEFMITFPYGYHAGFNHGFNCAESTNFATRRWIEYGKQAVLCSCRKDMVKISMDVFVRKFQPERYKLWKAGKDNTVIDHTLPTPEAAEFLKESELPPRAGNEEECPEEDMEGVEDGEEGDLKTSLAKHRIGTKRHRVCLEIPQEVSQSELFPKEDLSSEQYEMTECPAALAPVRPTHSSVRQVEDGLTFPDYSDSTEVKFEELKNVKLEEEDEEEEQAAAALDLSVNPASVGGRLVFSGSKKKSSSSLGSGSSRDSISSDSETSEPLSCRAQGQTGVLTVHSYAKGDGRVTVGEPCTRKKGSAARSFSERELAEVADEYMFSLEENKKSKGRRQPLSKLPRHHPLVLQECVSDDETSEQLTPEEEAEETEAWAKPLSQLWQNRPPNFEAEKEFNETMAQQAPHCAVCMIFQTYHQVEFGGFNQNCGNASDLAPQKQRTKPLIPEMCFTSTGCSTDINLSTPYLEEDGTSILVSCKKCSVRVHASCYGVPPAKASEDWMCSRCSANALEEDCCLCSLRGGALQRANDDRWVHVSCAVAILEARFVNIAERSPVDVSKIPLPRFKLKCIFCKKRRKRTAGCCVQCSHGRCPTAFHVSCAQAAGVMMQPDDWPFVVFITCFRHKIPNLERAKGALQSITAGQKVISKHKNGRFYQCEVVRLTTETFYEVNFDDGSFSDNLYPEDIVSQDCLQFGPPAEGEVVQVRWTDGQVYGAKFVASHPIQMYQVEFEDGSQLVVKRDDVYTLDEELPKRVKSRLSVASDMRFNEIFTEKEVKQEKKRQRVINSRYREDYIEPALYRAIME
BAZ2B inh: qHTS Assay for Inhibitors of BAZ2B | Bromodomain adjacent to zinc finger domain protein 2B (Homo sapiens), Q9UIF8 | AlphaScreen BAZ2B-H3K14Ac peptide displacement | Potency, µM (doses to about 114 µM), for the others: at the top dose activity change, negative = inhibition, actives largely listed as inhibitors | hit rate 4.4% among 360,000 | AID 504333, 2011; note: potency is the fitted concentration of half-maximal effect; % is set by controls: 0 for no effect and ±100 for the full control effect; nearly all actives have a fitted effect of over 60% in size
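Inhibition is scored as reduced AlphaScreen emission. The BAZ2B/b-H3(5-23)K14Ac complex (50 nM each) in PBS pH 7.4, 0.01% Tween-20 meets compound (up to 110 uM) for 30 min at RT before bead addition.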
GCN5L2 inh: qHTS Assay for Inhibitors of GCN5L2 | Potency, µM (highest dose often 58.9 µM), for the others: at the highest dose activity change, negative = inhibition, hits mostly inhibitors | Histone acetyltransferase KAT2A (Homo sapiens), Q92830 | GCN5L2 HAT assay, ThioGlo1 CoA-SH fluorescence | hit rate 0.21% among 390,000; note: potency is the fitted concentration of half-maximal effect; % is set by controls: 0 for no effect and ±100 for the full control effect
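Fluorescence readout, Ex340nm/Em540nm: ThioGlo1 (50uM final) reacts with free CoA thiol released as 20nM GCN5L2 acetylates H3(1-25) peptide (75uM) using acetyl-CoA (70uM). Compound and enzyme sat 15 min beforehand; 20 min room-temperature reaction.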
* marks the source's active call; other numbers are inactive results; ? = inconclusive; . = no result given; [ ] = remark or other dose. Unless noted, calls come from the whole dose curve; as a rule, active = well fitted curve in the direction sought with a large enough effect; inconclusive = small, poorly fitted or top-dose-only effect, or another doubt; inactive = no such curve, though single readings can be large; an effect the other way counts as inactive or inconclusive.

SMILES | PLK1 PBD block | HP1b binding inh | PI5P4Ka inh | JMJD2A Tudor | BAZ2B inh | GCN5L2 inh
COC(=O)c1c(NS(=O)(=O)c2ccc3ccccc3c2)sc2c1CCCC2 | 23.8µM* | 4.9% | . | -30.2% | ? | -6.5%[0.501 µM]
COc1ccc(-c2[nH]n(-c3ccc([N+](=O)[O-])cc3)c(=O)c2C=NCc2ccc(F)cc2)cc1 | -10.2% | 9.3% | -3.1 | -25.7% | 4.3% | -9.0%
O=C(Nc1cccc(Cl)c1)N1CCCCCC1 | 12.0% | 22.6% | 8.5 | 3.4% | -13.5% | -3.8%
C=CCn1c(Cc2cccs2)nnc1SCC(=O)Nc1ccc(C(=O)OCC)cc1 | -0.6% | 36.2% | . | 0.8% | -13.0% | -13.9%
O=C(CCS(=O)(=O)c1ccc2c(c1)NC(=O)CO2)NCc1ccccc1 | -9.9% | 81.4% | 5.8 | -6.8% | -20.9% | -5.4%
O=C(NNc1ccc([N+](=O)[O-])cc1[N+](=O)[O-])c1ccco1 | -21.3% | ? | -29.6 | ? | 39.8µM* | -8.4%
Cc1ccc(S(=O)(=O)/N=C2/NC(=O)/C(=C/c3cccnc3)S2)cc1 | -16.8% | 0.4% | ? | -24.6% | 11.1%[57.1 µM] | -24.2%
N=C(N)SCc1ncccc1O | -25.6% | -1.8% | -0.2 | ? | ? | -1.0%
O=C1C(C=NCCCn2ccnc2)=C(O)c2ccccc21 | -5.4% | 33.9% | -3.0 | -33.3% | . | .
CN1CCN(Cc2nc3ccccc3c(=O)n2Cc2nc(-c3ccc([N+](=O)[O-])cc3)cs2)CC1 | 29.9µM* | ? | -1.8 | 20µM* | -39.0% | -0.4%
CN1/C(=C\C=C(C#N)C#N)C(C)(C)c2ccccc21 | -50.2% | 15.7% | 0.1 | -17.3% | -6.9% | -0.4%
COc1ccc(S(=O)(=O)N2CCN(Cc3ccc(OC)c(OC)c3)CC2)cc1 | ? | 55.5% | 3.2 | -8.3% | 7.1% | -0.9%
Cc1ccc(CSc2nnc(SCC(=O)N/N=C/C=C/c3ccccc3[N+](=O)[O-])s2)cc1 | -5.1% | 13.5% | -17.2 | -28.1% | -27.7% | -0.7%
Cc1cccc(OCCCCCNCCO)c1 | -1.7% | 36.8% | . | -19.8% | 5.9% | -3.0%
CCCCC1=CC2=C(c3ccco3)C(=O)C(C)(OC(=O)c3ccc(OC)cc3)C(=O)C2=CN1Cc1ccc2c(c1)OCO2 (centres undefined) | -4.8% | ? | -29.6 | -35.7% | -37.9% | -15.8%
CCC(CC)NC(=O)C1CCN(c2ccc(S(=O)(=O)N3CCOCC3)cc2[N+](=O)[O-])CC1 | -2.0% | 30.7% | 2.4 | -1.3% | -2.7% | -0.3%
Cc1c(C(C)CCCO)oc(=O)c2c1Oc1c(C)c(C(C)C[C@H](C)O)oc(=O)c1C2 (some centres undefined) | -17.8% | 25.8% | -4.7 | -17.3% | -20.9% | -1.1%
Cc1cc(C)cc(NC(=O)c2cc(S(=O)(=O)N3CCOCC3)cn2C)c1 | . | 38.9% | . | -1.6% | -3.6% | -10.5%
CCCCCCS(=O)[C@H]1CS(=O)(=O)C[C@@H]1S(=O)CCCCCC (some centres undefined) | 11.9µM* | 45.1% | -11.2 | -7.5% | -4.2% | 2.9%
CC(=O)c1cc(-c2ccccc2)n(CC(=O)N2CCCC2)c1C | -5.6% | -3.4% | -1.6 | -17.4% | 56.2µM* | -3.4%
CCC(=O)NC(=S)NNC(=O)c1ccc(OC)cc1 | -5.9% | 31.6% | . | 22.4µM* | 4.1% | 1.5%
S=c1nccc(-c2cccs2)[nH]1 | 11.9µM* | 26.2% | -1.3 | -16.8% | -7.5% | 1.7%
CC1CCc2c(sc(NS(=O)(=O)c3ccccc3)c2C(=O)OC(C)C)C1 (centres undefined) | 16.8µM* | 17.1% | -1.7 | -4.1% | 5.4% | -2.7%
CC(=O)OCC1=C(C(=O)O)N2C(=O)C(NC(=O)C(C)Cn3nc(C)c(Cl)c3C)C2SC1 (centres undefined) | ? | -9.1% | -3.2 | -28.9% | 56.2µM* | 2.9%
C#CCOCCOCCOCCNc1nc(OC)nc(N2CCN(C(=O)[C@H](CCCCN)n3cc(C(N)CO)nn3)CC2)n1 (some centres undefined) | . | . | . | . | ? | 22.0%
SMILES | PLK1 PBD block | HP1b binding inh | PI5P4Ka inh | JMJD2A Tudor | BAZ2B inh | GCN5L2 inh
Cn1c(=O)[nH]c2c(c1=O)CCO2 | -2.3% | 15.8% | 2.4 | -5.6% | . | .
CN(C)S(=O)(=O)c1ccc(NCC2COc3ccccc3O2)c([N+](=O)[O-])c1 (centres undefined) | 29.9µM* | ? | -9.7 | 25.1µM* | ? | -8.7%
CCCc1nnc(NC(=O)CN2CCN(C)CC2)s1 | -2.8% | 34.5% | -6.1 | -19.7% | 79.4µM* | .
O=c1oc2c(CN3CCCC3)c(O)ccc2cc1-c1ccccc1 | . | 30.7%[57 µM] | . | 3.2% | -1.0% | 17.8µM*
S=C(NNc1ccnc2cc(Cl)ccc12)Nc1ccccc1Cl | 15µM* | ? | -29.6 | 56.2µM* | ? | -19.6%
Cc1cc(NC(=O)CSc2ccc(Cl)cc2)no1 | 5.32µM* | 45.9% | . | 18.6% | 8.2% | -7.1%
CCN(CC)c1ccc(NC(=O)c2ccco2)c(C)c1 | -7.8% | -7.7% | . | -35.8% | -12.0% | 1.4%
CC1CCCN(C(=O)CN(c2ccccc2)S(=O)(=O)c2ccc(F)cc2)C1 (centres undefined) | 2.9% | 34.4% | -5.7 | 7.8% | 4.5% | 2.3%
COc1ccc(N2CCN(C(CNC(=O)COc3ccccc3)c3ccco3)CC2)cc1 (centres undefined) | -1.8% | ? | 5.7 | ? | 4.6% | -5.1%
O=C(O)c1cc([N+](=O)[O-])ccc1NCc1ccccc1Cl | 23.8µM* | -21.6% | -1.4 | -30.8% | -7.8% | -9.9%
O=C(O)c1ccccc1C(=O)NNc1ccc(F)cc1 | -15.0% | -23.7% | -0.1 | 39.8µM* | -20.9% | -13.0%
CCN(CC)c1ccc(CNc2ccc3c(c2)ncn3C(C)(C)C)cc1 | -1.2% | ? | 3.7 | 14.1µM* | 11.2µM* | 18.4%
CC1CN(S(=O)(=O)c2ccc(C(=O)Nc3ccccc3F)cc2)CC(C)O1 (centres undefined) | -14.8% | 45.0% | 5.4 | 2.0% | . | -1.6%
Cc1cccn2cc(CCNS(=O)(=O)c3cccs3)nc12 | -9.7% | 16.6% | -3.0 | -17.9% | -1.9% | -15.1%
Cc1ccccc1OCC(=O)N/N=C/c1cccc2cccnc12 | -5.5% | 14.5% | 5.9 | 50.1µM* | 39.8µM* | -8.8%
